Pf Dd2 inh – Plasmodium falciparum Dd2 growth inhibition; P. falciparum Dd2 growth, SYBR Green, 72 h; Potency, µM (highest dose often 28.9 µM), inactives show at the top dose activity, negative = inhibition, most hits filed as inhibitors; 120,000 tested, 4.3% active; AID 1347417; active means well fitted inhibition curve with a large enough effect;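 further: plate controls were DMSO vehicle for no effect and reference drug for full effect; nearly all actives have a fitted effect of over 65% in size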
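Infected erythrocytes (Dd2, 0.3% parasitemia, 2.5% hematocrit final) are added to compound in RPMI-1640/Albumax II medium, grown 72 h at 37C in low oxygen, then lysed with saponin/Triton-X containing SYBR Green and read by fluorescence.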
* marks the source's active call; other numbers are inactive results; i = inactive; [ ] = another dose, or the depositor's remark. Many of the other results were omitted from the sample, so hits are more common in it than they were. Potency means the concentration at half of the fitted maximal effect.

SMILES	Pf Dd2 inh
Fc1ccc(OCCC2CCNC2)cc1 (configuration not stated)	i
COc1ccc(C(=O)Nc2ccccc2-c2nc3ccccc3s2)cc1OC	28.2%
COc1ccc(Cn2c(CCC(=O)Nc3cc(C)cc(C)c3)nc3cccnc32)cc1	-20.5%
COCC(=O)N1CCN2C(=O)N(C(C)C)C(=O)[C@H]2C1	i
COc1ccc(Nc2c3c(nc4ccccc24)CCC3)cc1Cl	i
CC(=O)N[C@H]1C[C@@H](Cc2cc(CN3CCCCC3)on2)C1(C)C	22.4µM*
COCc1ccc(C(=O)N2CCN(C(C)=O)CC(O)C2)s1 (configuration not stated)	-15.3%
Cc1noc(C2CC3(CCN(C(=O)COc4ccc(F)cc4)CC3)CN2C)n1 (configuration not stated)	-5.6%
O[C@@H]1C[C@@H](c2nc(Cc3ccccc3)no2)N(Cc2ccc(F)cc2)C1	i
COc1cccc(CNC(=O)N2CC(c3noc(-c4ccncc4)n3)C2)c1	8.91µM*
COc1cccc(CC(=O)N[C@H](C)c2onc(C)c2C(=O)O)c1	5.0%[44.1 µM]
CCOc1ccc(S(=O)(=O)c2cn(Cc3ccccc3C)c3ccc(OC)cc3c2=O)cc1	4.47µM*
Cc1oc(-c2cccc(Cl)c2)nc1CN1CCCC(F)(F)C1	-12.5%
Cc1c(C(=O)N2CCOC(CCCC(C)C)C2)cnc2cc(=O)[nH]n12 (configuration not stated)	-12.5%
CCc1cccc(NC(=O)Nc2cn(C)c(=O)c3ccccc23)c1	23.2%
Cc1cc(Cl)ccc1-c1ccccc1CN	8.91µM*
Cc1nc2ccccc2n1CCNC(=O)CC[C@H]1NC(=O)c2ccccc2NC1=O	-0.8%
CN(CC1CCN(CCc2cccc(F)c2)CC1)C(=O)COc1cccnc1	-25.3%
COC(=O)[C@@H]1Cc2c([nH]c3ccccc23)[C@@H]2C[C@@H](NCCNC(C)=O)C[C@@H](c3cccc(Cl)c3)N12	11.2µM*
CCN1CCN(CCCNC(=O)CCC[C@H]2NC[C@@H]3C[C@H]2CN(Cc2ccccc2)C3)CC1	11.4%
O=C(Cc1ccc(F)cc1)N1CCC[C@H]1c1nc(-c2ccc(F)cc2)no1	i
CCOC(=O)C1=C(C)N=C2SC=C(CC(=O)NC3CC3)N2C1c1cccc(OC)c1OC (configuration not stated)	-1.9%
CCOC(=O)C1(Cc2ccccc2C)CCCN(Cc2nccn2CC)C1 (configuration not stated)	10µM*
COc1cccc(NC(=O)N[C@H]2[C@H](O)[C@@H](N3CCCCC3)[C@@H]3OC[C@H]2O3)c1	-24.8%[44.1 µM]
O=C(c1ccoc1)N1CCC(c2nc(-c3ccccc3)no2)C1 (configuration not stated)	-3.2%[5.79 µM]
SMILES	Pf Dd2 inh
CCn1ccc(C(=O)NCC2Cn3cccc3CN2Cc2ccccc2)n1 (configuration not stated)	14.1µM*
CCc1cccc2c(C(CC(=O)N3CCCC3)c3cccc(Cl)c3)c[nH]c12 (configuration not stated)	-2.9%
O=C(Nc1cc(-c2nc3cc(Cl)ccc3o2)ccc1Cl)c1cccc2ccccc12	32.6%
COc1ccc(-c2noc(N3CCC(C(=O)N(C)c4cc(Cl)ccc4OC)CC3)n2)cc1	10µM*
O=C1c2[nH]nc(-c3ccc(F)cc3)c2C(c2ccccc2F)N1c1ccccc1 (configuration not stated)	-28.2%
Cc1cnc(C2CCOCC2)n1C1CCCN(S(=O)(=O)c2cn(C)cn2)C1 (configuration not stated)	2.3%
COC(=O)[C@@H]1Cc2c([nH]c3ccccc23)[C@H]2C[C@@H](NC[C@H]3CCCO3)C[C@@H](c3ccccc3F)N21	-8.6%
O=C1C[C@@H]2CCN(C(=O)COc3ccccc3)C[C@@H]2CCN1Cc1ccc2c(c1)OCO2	-17.6%
CCCC(=O)N1Cc2ccccc2CC2(CCN(Cc3ccc(O)cc3)C2)C1 (configuration not stated)	12.6µM*
O=C1Nc2ccccc2CNC12CCN(Cc1ccccn1)CC2	10.4%
CC(=O)N1CCc2c(sc(NC(=O)CSc3ccccc3)c2-c2nc3ccccc3s2)C1	2µM*
COc1cccc(-c2ccc(-c3nc(C4CCOC4)no3)o2)c1 (configuration not stated)	-6.1%
COc1ccccc1N1CCN(c2ncccc2CNC(=O)C2COC(=O)N2)CC1 (configuration not stated)	16.9%
COc1ccc(CNc2nc3c(-c4cccc(C)c4)nnn3c3ccccc23)cc1	12.7%
COC(=O)c1c(NC(=O)c2nc(SCc3ccccc3C)ncc2Cl)sc2c1CCCC2	3.7%
COc1ccc(CNC(=O)CCC(=O)N2CC3CCCN3c3ccccc32)c(OC)c1 (configuration not stated)	-15.7%
O=C1Nc2ccc(-c3ccc(Cl)cc3)cc2C(=O)N2CCN(C(=O)C3CCCCC3)C[C@H]12	-18.5%
Cc1cc(C(F)(F)F)n2nc(-c3ccc(Br)cc3)cc2n1	25.8%
Cc1ccccc1OCc1ccc(-c2nc(C#N)c(NCc3cccnc3)o2)o1	-23.8%
COc1cc(OC)c(NC(=O)c2nn(C)c3c2COc2ccccc2-3)cc1Cl	40.1%
CCNC(=O)NC[C@@H]1C=C(C)[C@H](CC(=O)NCCOC)C[C@H]1C(C)C	-15.4%[44.1 µM]
Cc1ccc(C(=O)N2CCC(CCC(=O)NC3CCS(=O)(=O)C3)CC2)cc1 (configuration not stated)	-9.7%
CCOC(=O)C1CCN(S(=O)(=O)c2cc3c4c(c2)C(C)C(=O)N4CCC3)CC1 (configuration not stated)	i
CCCN1C(=O)c2[nH]nc(-c3ccc(OC)cc3)c2C1c1ccccn1 (configuration not stated)	-18.6%
CC(=O)c1cccc(NC(=O)Nc2c(C)n(C)n(-c3ccccc3)c2=O)c1	-16.1%
SMILES	Pf Dd2 inh
O=C1Nc2ccccc2OCC12CCN([S+](=O)([O-])c1ccccc1)CC2	8.6%
COc1cccc(N2CC(C(=O)N3CCC(C(=O)NCC(F)(F)F)C3)NC2=O)c1 (configuration not stated)	-10.7%
Cc1ccc(Cl)cc1N1CCN(S(=O)(=O)c2cc(Br)cc3c2N(C(=O)C2CC2)CC3)CC1	9.2%
COc1ccc(CNc2ncncc2-c2nc(-c3ccccc3)no2)cc1	i
Clc1ccc(C2Cn3nnc(-c4noc(C5CCCC5)n4)c3CO2)cc1 (configuration not stated)	-21.5%
CCOC(=O)c1ccc(NC(=O)Nc2cc3c(cc2N2CCCC2)n(C)c(=O)n3C)cc1	i
CC1=C[C@@H](CNC(=O)Cn2cnnn2)[C@H](C(C)C)C[C@H]1Cc1nc2ccccc2[nH]1	i
CCN1c2cc(C(=O)NCc3cc(OC)ccc3OC)ccc2C(=O)N2CCCCC21 (configuration not stated)	-4.1%
O=C1c2[nH]nc(-c3ccccc3)c2C(c2ccccc2)N1c1cccc(C(F)(F)F)c1 (configuration not stated)	i
O=C(CC1CCN(S(=O)(=O)c2cccc(F)c2)C1)NCc1ccccc1 (configuration not stated)	-5.7%
CN(C(=O)c1cccnc1)C(Cc1ccc(F)cc1F)C1CCN(C(=O)C2(C)CCCCC2)CC1 (configuration not stated)	-2.5%
COc1ccc2[nH]c3c(c2c1)CCN(C)C31CCN(C(=O)C2CCC2)CC1	i
CC1CCCCN1CCNC(=O)c1ccc(Cn2c(SCc3ccccc3)nc3cccnc32)cc1 (configuration not stated)	5.62µM*
CCOc1cccc(-c2noc(-c3ncn4c3COC(c3ccc(F)cc3)C4)n2)c1 (configuration not stated)	-23.4%
CC1(c2noc(-c3ccccn3)n2)CCN(C(=O)CCc2nc3ccc(Cl)cc3[nH]2)CC1	5.62µM*
Cc1cc2cc(-c3c(C)noc3C)nc(N(C)CCN(C)C)c2o1	2µM*
Cc1ccc(NC(=O)C2CC(=O)Nc3ncnn32)cc1C (configuration not stated)	-2.3%
CCc1nn(-c2ccccc2)c(Oc2ccccc2OC)c1CCC(=O)NCCOC	i
Cc1ccc(Cl)cc1N1CCN(C(=O)C2CCN(S(=O)(=O)c3cccc4nonc34)CC2)CC1	6.31µM*

Compound activity as filed in PubChem.
